The values below come from paper PMC11062922 (Nature Chemical Biology, 2023).

Like-named read-outs stand apart in the source and are kept apart here.

The subject of one experiment is AAK1. Set-up: species or system human, MV4-11 + K-562 + COLO205 + SK-N-BE2 + OVCAR-8. As to conditions: read-out: apparent Kd, n = 1.
A further experiment has as its system BMP2K. The arrangement: species or system human, MV4-11 + K-562 + COLO205 + SK-N-BE2 + OVCAR-8. The following applies: read-out: apparent Kd, n = 1.
The next experiment relates to CLK1. The arrangement: species or system human, MV4-11 + K-562 + COLO205 + SK-N-BE2 + OVCAR-8. As to conditions: read-out: apparent Kd, n = 1.
In a further experiment the test system is CSNK2A1;CSNK2A3. Set-up: species or system human, MV4-11 + K-562 + COLO205 + SK-N-BE2 + OVCAR-8. As to conditions: read-out: apparent Kd, n = 1.
For another experiment, the system named is CSNK2A2. Set-up: species or system human, MV4-11 + K-562 + COLO205 + SK-N-BE2 + OVCAR-8. As to conditions: read-out: apparent Kd, n = 1.
In a further experiment the test system is FLT4. Set-up: species or system human, MV4-11 + K-562 + COLO205 + SK-N-BE2 + OVCAR-8. The following applies: read-out: apparent Kd, n = 1.
The subject of another experiment is GAK. The arrangement: species or system human, MV4-11 + K-562 + COLO205 + SK-N-BE2 + OVCAR-8. As to conditions: read-out: apparent Kd, n = 1.
For the next experiment, the system named is GSK3A. Set-up: species or system human, MV4-11 + K-562 + COLO205 + SK-N-BE2 + OVCAR-8. As to conditions: read-out: apparent Kd, n = 1.
In a further experiment the test system is GSK3B. The arrangement: species or system human, MV4-11 + K-562 + COLO205 + SK-N-BE2 + OVCAR-8. As to conditions: read-out: apparent Kd, n = 1.
In the next experiment the test system is NUAK1. Set-up: species or system human, MV4-11 + K-562 + COLO205 + SK-N-BE2 + OVCAR-8. The following applies: read-out: apparent Kd, n = 1.
In the next experiment the test system is PAK4. Set-up: species or system human, MV4-11 + K-562 + COLO205 + SK-N-BE2 + OVCAR-8. As to conditions: read-out: apparent Kd, n = 1.
A further experiment has as its system PKN1. Set-up: species or system human, MV4-11 + K-562 + COLO205 + SK-N-BE2 + OVCAR-8. The following applies: read-out: apparent Kd, n = 1.
Experiment [1] relates to PKN3. Set-up: species or system human, MV4-11 + K-562 + COLO205 + SK-N-BE2 + OVCAR-8. As to conditions: read-out: apparent Kd, n = 1.
The next experiment deals with PRKAG1. The arrangement: species or system human, MV4-11 + K-562 + COLO205 + SK-N-BE2 + OVCAR-8. As to conditions: read-out: apparent Kd, n = 1.
A further experiment concerns the target Q6ZSR9 (human, UniProt Q6ZSR9). The arrangement: species or system MV4-11 + K-562 + COLO205 + SK-N-BE2 + OVCAR-8. As to conditions: read-out: apparent Kd; compound concentrations:100 nM and 1000 nM (sheet 'Samples'); n = 1.
A further experiment deals with RET. Set-up: species or system human, MV4-11 + K-562 + COLO205 + SK-N-BE2 + OVCAR-8. The following applies: read-out: apparent Kd, n = 1.
A further experiment deals with SIK2. The arrangement: species or system human, MV4-11 + K-562 + COLO205 + SK-N-BE2 + OVCAR-8. The following applies: read-out: apparent Kd, n = 1.
Experiment [2] has as its system PKN3. The following applies: hek293t cells.
A further experiment relates to CLK4. The arrangement: species or system human, MV4-11 + K-562 + COLO205 + SK-N-BE2 + OVCAR-8. As to conditions: read-out: apparent Kd, n = 1.
The subject of the next experiment is MELK. The arrangement: species or system human, MV4-11 + K-562 + COLO205 + SK-N-BE2 + OVCAR-8. The following applies: read-out: apparent Kd, n = 1.
Where [3] appears, read: compound concentrations:100 nM and 1000 nM (sheet 'Samples').
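For IC50 in this document: NanoBRET target engagement in HEK293T cells transiently expressing full-length PKN3 with C-terminal NanoLuc, displacement of fluorescent tracer K5 (500 nM), BRET read after 2 h equilibration at 37 °C.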

Chain of Q6ZSR9 (Q6ZSR9 whole entry, looked up): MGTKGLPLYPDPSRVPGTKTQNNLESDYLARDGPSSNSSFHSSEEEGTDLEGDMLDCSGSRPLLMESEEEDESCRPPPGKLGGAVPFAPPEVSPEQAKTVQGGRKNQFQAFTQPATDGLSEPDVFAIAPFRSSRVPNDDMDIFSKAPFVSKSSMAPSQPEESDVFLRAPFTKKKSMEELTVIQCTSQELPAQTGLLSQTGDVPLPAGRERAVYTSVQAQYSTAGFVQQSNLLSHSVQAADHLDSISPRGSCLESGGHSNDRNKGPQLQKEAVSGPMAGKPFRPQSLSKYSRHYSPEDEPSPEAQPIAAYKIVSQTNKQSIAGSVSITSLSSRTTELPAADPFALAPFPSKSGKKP

`Cc1ccc2c(-c3ccncc3)c(-c3ccc(F)cc3)nn2c1.Cl` [GW461484A]: the potency estimated from few doses in the experiment on AAK1 (setting [3]) was 767 nM; in the experiment with BMP2K (setting [3]), 1900 nM; with CLK1 (setting [3]), 548 nM; in the experiment with CSNK2A1;CSNK2A3 (setting [3]), 1550 nM; in the experiment with CSNK2A2 (setting [3]), 2220 nM; in the experiment with FLT4 (setting [3]), 1320 nM. For the same compound, the potency estimated from few doses with GAK (setting [3]) was 319 nM; with GSK3A (setting [3]), 434 nM; with GSK3B (setting [3]) it was 493 nM; in the experiment with NUAK1 (setting [3]) it was 1590 nM; in the experiment with PAK4 (setting [3]), 888 nM; in the experiment with PKN1 (setting [3]) it was 2010 nM. Also, the potency estimated from few doses is 1390 nM in the experiment with PKN3 [1] (setting [3]); 560 nM with PRKAG1 (setting [3]); 942 nM with Q6ZSR9; 683 nM with RET (setting [3]); 696 nM with SIK2 (setting [3]).
Take `COc1cc(Nc2ncc3c(C)nc(-c4cc5ccccc5[nH]4)n3n2)cc(OC)c1OC` [GW869516X]: the potency estimated from few doses in the experiment with CSNK2A1;CSNK2A3 (compound concentrations: 100 nM and 1000 nM (sheet 'Samples'), CATDS: 0.461357463552929) is 78.3 nM; in the experiment on CSNK2A2 (compound concentrations: 100 nM and 1000 nM (sheet 'Samples'), CATDS: 0.54570756078054605) it was 55.8 nM.
Regarding `CCn1c(-c2nonc2N)nc2c(C#CC(C)(C)O)nc(OCCN)cc21.CCn1c(-c2nonc2N)nc2c(C#CC(C)(C)O)nc(OCCN)cc21.Cl.Cl` [GSK902056A], the potency estimated from few doses was 113 nM in the experiment on GSK3A (setting [3]), 136 nM in the experiment on GSK3B (setting [3]), 677 nM with PAK4 (setting [3]) and 85 nM with PKN1 (setting [3]). Also, the IC50 amounted to 99.2 nM in the experiment with PKN3 [2] (read-out: Average, SD, n = 4); 234 nM in the experiment on PKN3 [2] (read-out: Rep 1); 56.5 nM with PKN3 [2] (read-out: Rep 2); 27 nM in the experiment on PKN3 [2] (read-out: Rep 3); 79.2 nM in the experiment with PKN3 [2] (read-out: Rep 4).
Take `CNC(=O)c1ccccc1Nc1nc(Nc2ccc(N3CCOCC3)cc2)ncc1Cl.Cl` [GSK1576028A]: the potency estimated from few doses in the experiment on AAK1 (setting [3]) was 142 nM; with BMP2K (setting [3]), 1140 nM; in the experiment with CLK1 (setting [3]), 260 nM; in the experiment on CLK4 (setting [3]), 321 nM; with CSNK2A1;CSNK2A3 (setting [3]) it was 59.3 nM; with CSNK2A2 (setting [3]), 24.4 nM. Moreover, the potency estimated from few doses in the experiment on FLT4 (setting [3]) was 309 nM; in the experiment on GAK (setting [3]), 90.3 nM; with MELK (setting [3]) it was 2220 nM; in the experiment with NUAK1 (setting [3]), 92.2 nM; in the experiment on PRKAG1 (setting [3]) it was 461 nM; in the experiment with Q6ZSR9, 116 nM. Also, the potency estimated from few doses with RET (setting [3]) was 93.9 nM; in the experiment with SIK2 (setting [3]) it was 611 nM.
As for `CONC1=NC(=O)/C(=C/c2ccc3ncccc3c2)S1` [RO4613269-000], the potency estimated from few doses in the experiment with CSNK2A1;CSNK2A3 (compound concentrations: 100 nM and 1000 nM (sheet 'Samples'), CATDS: 0.42776292921510001) was 58.1 nM; in the experiment on CSNK2A2 (compound concentrations: 100 nM and 1000 nM (sheet 'Samples'), CATDS: 0.433008345682735), 56.8 nM.
For the compound `CCn1c(-c2nonc2N)nc2c(-c3ccccc3)ncc(OCCCN)c21.CCn1c(-c2nonc2N)nc2c(-c3ccccc3)ncc(OCCCN)c21.O=C(O)C(F)(F)F.O=C(O)C(F)(F)F` [GSK260205A], the potency estimated from few doses was 1380 nM with GAK (compound concentrations: 100 nM and 1000 nM (sheet 'Samples'), CATDS: 2.96050281932086E-2); 1.1 nM with PKN3 [1] (compound concentrations: 100 nM and 1000 nM (sheet 'Samples'), CATDS: 0.85080270266883096); 99.7 nM in the experiment on RET (compound concentrations: 100 nM and 1000 nM (sheet 'Samples'), CATDS: 8.7615337764420001E-2). For the same compound, the IC50 in the experiment with PKN3 [2] (read-out: Average, SD, n = 4) is 22.3 nM; in the experiment with PKN3 [2] (read-out: Rep 1), 73.6 nM; with PKN3 [2] (read-out: Rep 2), 6.19 nM; in the experiment with PKN3 [2] (read-out: Rep 3), 6.22 nM; in the experiment with PKN3 [2] (read-out: Rep 4) it was 3.37 nM.
In the case of `Cn1ncc2c(N)ncnc21` [SKF-18267], the potency estimated from few doses with AAK1 (compound concentrations: 100 nM and 1000 nM (sheet 'Samples'), CATDS: 4.0309487407882601E-3) is 1310 nM; in the experiment with BMP2K (compound concentrations: 100 nM and 1000 nM (sheet 'Samples'), CATDS: 3.9456431934801499E-3), 1380 nM; in the experiment on CLK1 (compound concentrations: 100 nM and 1000 nM (sheet 'Samples'), CATDS: 4.6708282192626498E-3), 936 nM; in the experiment on CLK4 (compound concentrations: 100 nM and 1000 nM (sheet 'Samples'), CATDS: 3.9570541670233801E-3) it was 1370 nM; in the experiment with CSNK2A1;CSNK2A3 (compound concentrations: 100 nM and 1000 nM (sheet 'Samples'), CATDS: 3.9180257487408596E-3) it was 1410 nM; with FLT4 (compound concentrations: 100 nM and 1000 nM (sheet 'Samples'), CATDS: 3.68265662419527E-3) it was 1670 nM. Also, the potency estimated from few doses in the experiment with GAK (compound concentrations: 100 nM and 1000 nM (sheet 'Samples'), CATDS: 4.6125077933925696E-3) is 961 nM; with GSK3A (compound concentrations: 100 nM and 1000 nM (sheet 'Samples'), CATDS: 6.4966954074714102E-3), 507 nM; in the experiment on GSK3B (compound concentrations: 100 nM and 1000 nM (sheet 'Samples'), CATDS: 6.1120630546354802E-3), 562 nM; with MELK (compound concentrations: 100 nM and 1000 nM (sheet 'Samples'), CATDS: 3.6400689102280299E-3) it was 1720 nM; in the experiment on NUAK1 (compound concentrations: 100 nM and 1000 nM (sheet 'Samples'), CATDS: 3.5163912979630598E-3) it was 1910 nM; in the experiment with PAK4 (compound concentrations: 100 nM and 1000 nM (sheet 'Samples'), CATDS: 4.003241038036E-3), 1330 nM. Besides, the potency estimated from few doses is 1280 nM in the experiment with PKN1 (compound concentrations: 100 nM and 1000 nM (sheet 'Samples'), CATDS: 4.0652178532190096E-3); 512 nM with PRKAG1 (compound concentrations: 100 nM and 1000 nM (sheet 'Samples'), CATDS: 6.4543335305036397E-3); 906 nM with RET (compound concentrations: 100 nM and 1000 nM (sheet 'Samples'), CATDS: 4.7446456770992903E-3); 824 nM with SIK2 (compound concentrations: 100 nM and 1000 nM (sheet 'Samples'), CATDS: 4.9685571215498103E-3).
For the compound `Cc1cccc2c(-c3ccncn3)c(-c3ccc(F)cc3)nn12` [GW515532X], the potency estimated from few doses in the experiment on PKN3 [1] (compound concentrations: 100 nM and 1000 nM (sheet 'Samples'), CATDS: 0.37134711180045199) was 663 nM. Moreover, the IC50 was determined as 26700 nM with PKN3 [2] (read-out: Average, SD, n = 3); 78800 nM with PKN3 [2] (read-out: Rep 1); 922 nM in the experiment on PKN3 [2] (read-out: Rep 2); 257 nM with PKN3 [2] (read-out: Rep 4).
As for `Fc1ccc(-c2c(-c3ccncc3)[nH]c3cccnc23)cc1` [RO1153853-000], the potency estimated from few doses in the experiment on PKN3 [1] (compound concentrations: 100 nM and 1000 nM (sheet 'Samples'), CATDS: 0.27237296502427) is 55.8 nM. Further, the IC50 in the experiment with PKN3 [2] (read-out: Average, SD, n = 4) worked out at 2360 nM; in the experiment with PKN3 [2] (read-out: Rep 1) it was 8030 nM; in the experiment with PKN3 [2] (read-out: Rep 2), 951 nM; in the experiment on PKN3 [2] (read-out: Rep 3), 164 nM; with PKN3 [2] (read-out: Rep 4) it was 295 nM.
